Screening results deposited in PubChem BioAssay by National Center for Advancing Translational Sciences (NCATS).
An excerpt weighted towards active compounds, which were near 9% of everything screened.
Luc counter – blocks Kinase-Glo luciferase, a counter-screen artifact; 0.28% of 200,000 active; Kinase-Glo luciferase, ATP luminescence, 8 min; Q27757; Potency, µM (doses to about 38.3 µM), for inactives: at the highest dose activity change, negative = inhibition, actives largely listed as inhibitors; also: % is scaled to controls: 0 for no effect and ±100 for the full control effect; nearly all actives have a fitted effect of over 60% in size
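Kinase-Glo luciferase light output from ATP and luciferin was measured with 10 uM ATP, within the enzyme's linear range. Buffer: 50 mM imidazole pH 7.2, 50 mM KCl, 7 mM MgCl2, 0.01% Tween 20, 0.05% BSA; luminescence read after 8 min at ambient temperature.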
HttQ103 aggreg – reduces HttQ103-GFP aggregates in PC12 cells; 1.1% of 220,000 active; AID 1688; PC12 HttQ103-GFP aggregates, Acumen cytometry, 40 h; Potency, µM (series often up to 46.1 µM), inactives show top-dose activity change, negative = inhibition, hits mostly inhibitors; also: % is scaled to controls: 0 for no effect and ±100 for the full control effect; nearly all actives have a fitted effect of over 60% in size
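Inducible Q103 Huntingtin exon 1–GFP PC12 line, 1500 cells/well in phenol red free DMEM with 5% equine and 5% calf serum. Tebufenozide 100 nM induced expression; compounds titrated; aggregates quantified by cytometry.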
Lamin A splicing – modulators of lamin A splicing. Potency, µM (top dose mostly 46.1 µM), without a hit: at the highest dose ratio change, negative = inhibition, usual class: inhibitors. 0.01% of 200,000 active. AID 1487. HeLa LMNA splicing GFP/RFP minigene ratio, 48 h; active = well fitted inhibition curve with a large enough effect in the signal ratio, with a control signal flat, not every such curve was filed as active; inconclusive = small, poorly fitted or top-dose-only effect, or effect the other way, or a change in a side signal; the % refers to the signal ratio; also: % is scaled to controls: 0 for no effect and ±100 for the full control effect
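S3 HeLa stable clones carrying a lamin A-EGFP splicing minigene plus DsRed2 were seeded at 600 cells/well in Opti-MEM with 2% FBS, pin-dosed and incubated 48 h at 37°C. Acumen cytometry (488 nm) gave the GFP/RFP total-intensity ratio.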
HTT cytoprotect – cytoprotection in Huntington HTT-Q103 PC12 cell model | 0.14% of 230,000 active | PC12 HTT-Q103 induced, cytoprotection, ATP luminescence, 40 h | Potency, µM (doses to about 56.4 µM), for the others: cytoprotection (ATP increase), actives largely listed as activators; also: % of control where 0% means no effect; nearly all actives have a fitted effect of over 45% in size
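Quantitative HTS on tebufenozide-induced (100 nM) PC12 cells expressing HTTQ103 exon 1–GFP; compounds tested as a concentration series; survival measured via cellular ATP.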
ALDH1A1 block – inhibitors of human aldehyde dehydrogenase 1A1. P00352. Purified ALDH1A1, NADH fluorescence, propionaldehyde substrate. Potency, µM (series often up to 75.3 µM), inactives show at the highest dose activity, negative = inhibition, hits mostly inhibitors. 7.3% of 220,000 active; active = well fitted inhibition curve with a large enough effect, not every such curve was filed as active; inconclusive = small, poorly fitted or top-dose-only effect, or another doubt; inactive = no such curve, though single readings can be large or run the other way;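 also: plate controls were no enzyme wells and a reference inhibitor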
Target sequence (P00352 whole entry, looked up): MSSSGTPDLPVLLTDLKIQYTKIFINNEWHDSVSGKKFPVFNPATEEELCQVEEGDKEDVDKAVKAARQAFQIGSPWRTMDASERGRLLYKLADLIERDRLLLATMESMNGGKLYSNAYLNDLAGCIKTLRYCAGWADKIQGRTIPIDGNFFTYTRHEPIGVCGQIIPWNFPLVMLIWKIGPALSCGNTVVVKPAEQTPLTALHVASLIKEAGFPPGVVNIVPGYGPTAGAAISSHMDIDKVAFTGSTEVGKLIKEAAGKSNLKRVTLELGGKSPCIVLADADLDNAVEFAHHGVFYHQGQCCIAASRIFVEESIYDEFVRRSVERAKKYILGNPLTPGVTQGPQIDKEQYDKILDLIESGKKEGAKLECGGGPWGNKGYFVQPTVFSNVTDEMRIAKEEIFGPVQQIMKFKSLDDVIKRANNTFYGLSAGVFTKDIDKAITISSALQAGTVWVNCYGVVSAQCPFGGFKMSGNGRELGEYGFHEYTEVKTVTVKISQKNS
HPGD inh – HPGD (human) dehydrogenase inhibition. P15428. purified HPGD, NADH fluorescence kinetic, PGE2 substrate. Potency, µM, inactives show top-dose activity change, negative = inhibition, most hits filed as inhibitors. 4.3% of 150,000 active. AID 894; active = well fitted inhibition curve with a large enough effect, not every such curve was filed as active; inconclusive = small, poorly fitted or top-dose-only effect, or another doubt; inactive = no such curve, though single readings can be large or run the other way; also: % is scaled to controls: 0 for no effect and ±100 for the full control effect
Target sequence (P15428 whole entry, looked up): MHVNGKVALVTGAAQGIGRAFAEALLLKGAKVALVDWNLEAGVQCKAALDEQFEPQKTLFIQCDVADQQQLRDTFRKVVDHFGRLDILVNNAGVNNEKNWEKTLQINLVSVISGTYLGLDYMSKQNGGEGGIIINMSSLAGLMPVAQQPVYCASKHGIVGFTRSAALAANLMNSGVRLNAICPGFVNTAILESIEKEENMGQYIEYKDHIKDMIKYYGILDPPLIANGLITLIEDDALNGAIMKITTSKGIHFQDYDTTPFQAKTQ
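20 nM HPGD preincubated 15 min at room temperature with compound in 50 mM Tris-HCl pH 8, 0.01% Tween 20. Started with 1 mM NAD+ and 30 uM prostaglandin E2; NADH fluorescence (360/450 nm) read 5 times over 30-s intervals, last minus first.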
The depositor's hits bear a star; ? = inconclusive; . = no result given; ! = not confirmed by another sample; [ ] = another dose, or the depositor's remark. Unless noted, calls follow the shape of the dose curve; as a rule, active = well fitted curve in the direction sought with a large enough effect; inconclusive = small, poorly fitted or top-dose-only effect, or another doubt; inactive = no such curve, though single readings can be large; an effect the other way counts as inactive or inconclusive. Potency is read from the fitted curve at half-maximal effect.

SMILES	Luc counter	HttQ103 aggreg	Lamin A splicing	HTT cytoprotect	ALDH1A1 block	HPGD inh
NC(=S)N/N=C/c1ccc(-c2cccc([N+](=O)[O-])c2)o1	-3.5%	-2.9%	?	.	?	15.8µM*
Cc1ccc(-n2nnc(-c3nccs3)n2)cc1	.	1.2%[9.22 µM]	.	-76.8%[10 µM]	-7.5%	.
O=C(c1sc2ccccc2c1Cl)N1CCN(c2ccc(F)cc2)CC1	0.9%	-21.2%	-2.5%	-14.5%	?	-23.3%
CCCCOCC1CN(c2ccccc2)C(=O)CS1 (stereo not given)	3.2%	-14.1%	-2.5%	15.2%	12.6µM*	-5.4%
O=C(c1ccccc1)N1CCN(c2ccc([N+](=O)[O-])c(NCc3cccnc3)c2)CC1	3.9%	4.2%	0.1%	22.3%[10 µM]	11.2µM*	-10.0%
Cc1oc2ccc(NS(=O)(=O)c3ccc(C(C)(C)C)cc3)cc2c1C(=O)Nc1ccccc1	-1.6%	4.0%	-11.3%[0.0737 µM]	5.3%	?	-25.3%
Cc1cccc(-n2ncc3c(N4CCCCCC4)ncnc32)c1	.	.	-22.7%[46 µM]	.	.	.
CC(=O)N1CCN(c2ccc(NC(=O)c3ccc(N4CCCC4)c([N+](=O)[O-])c3)cc2Cl)CC1	5.5%	-5.0%	0.8%	-6.9%[10 µM]	7.94µM*	-4.7%
Cc1cc(C(=O)CSc2nc3ccc(Cl)cc3[nH]2)c(C)n1CC1CCCO1 (stereo not given)	-7.2%	3.16µM*	-19.2%	-130.0%	-5.4%	-10.9%
CC(C)N(CC#CCC1(O)c2ccccc2-c2ccccc21)CCO	2.2%	1.7%	-11.3%	-1.5%[10 µM]	20µM*	-9.1%
COc1ccc(N=C2S/C(=C\c3ccc(C)o3)C(=O)N2CC(C)C)cc1	2.5%	-4.2%[9.22 µM]	2.3%	29.5%	8.91µM*	-26.4%
Cc1ccc(C)c(OCCOCCN2CC(C)OC(C)C2)c1C (stereo not given)	-4.6%	-4.5%	8.6%	-7.4%	15.8µM*	-8.8%
O=C(NP(=O)(N1CCCC1)N1CCCC1)C1=C(N2CCOCC2)/C(=C/c2cccc([N+](=O)[O-])c2)CC1	1.3%	24.8%	-20.4%[46 µM]	30.7%	10µM*	.
Brc1ccc(-c2csc(Nc3nc(-c4ccc(Br)cc4)cs3)n2)cc1	.	-3.6%[9.22 µM]	15.4%[46 µM]	9.1%[10 µM]	?	.
CC(=O)C1=C(C)NC2(O)c3ccccc3C(=O)C12O (stereo not given)	1.4%	?	.	.	11.2µM*	.
CCOC(=O)c1ccc(NC(=O)Cn2nnc(-c3ccccc3)n2)cc1	.	?	?	-48.7%	25.1µM*	.
CCOC(=O)CSc1n[nH]c(=S)s1	.	-8.2%[9.22 µM]	.	-25.1%[10 µM]	.	.
O=C(O)Cc1ccc(C(=O)c2ccccc2F)s1	0.3%	-4.3%	6.1%	1.0%	5.01µM*	15.8µM*
Cc1cc(C)n(-c2nnc(Cl)c3ccccc23)n1	-8.0%	.	.	.	3.55µM*	.
COc1ccc(N2C(=O)CC(N(CCc3ccccc3)C(=O)c3ccccc3)C2=O)cc1 (stereo not given)	.	-6.3%[9.22 µM]	.	-6.5%[10 µM]	.	.
COc1ccc(CNC(=O)c2ccc(Br)o2)cc1	2.1%[39.9 µM]	4.8%	1.4%	-89.3%	25.1µM*	25.1µM*
CCC(CC)C(=O)Nc1nnc(SCC(=O)N2CCN(c3ccccc3OC)CC2)s1	-1.7%	-10.9%	-1.3%	26.1%[10 µM]	12.6µM*	-11.5%
O=C(COc1ccc(-c2ccccc2)cc1)N/N=C/c1cc(O)ccc1Br	-2.8%	-5.2%	?	-2.1%[10 µM]	-7.7%	-13.1%
Cc1ccc(C(=O)Nc2ccc(C(=O)O)cc2)cc1S(=O)(=O)Nc1cccc([N+](=O)[O-])c1	-0.6%	-1.1%	.	-18.9%	7.1%	.
C=CCNC(=S)Nc1ccc2nc(C)c(C)nc2c1	-1.7%	-22.5%	-2.8%	-28.2%	1.0%	-23.7%
SMILES	Luc counter	HttQ103 aggreg	Lamin A splicing	HTT cytoprotect	ALDH1A1 block	HPGD inh
O=C(O)CC(=O)Nc1ccc(Oc2ccc(C(F)(F)F)cn2)c(Cl)c1	-1.1%	-5.8%	22.4%[46 µM]	-7.7%[10 µM]	5.5%	.
O=C(CSc1nnc(Cn2nnc(-c3ccccc3)n2)n1-c1ccccc1)Nc1ccc(F)cc1	-0.5%	15.6%	0.7%	-4.8%[10 µM]	?	-1.5%
CC(C)c1nc2ccc(C(=O)NCc3ccccc3Br)cc2o1	.	.	-6.7%[46 µM]	.	.	.
Cc1cc(=O)oc(C)c1C(=O)OCC(=O)c1ccc2ccccc2c1	-4.0%	-49.9%	0.1%	-5.7%	?	?
CCOc1ccc(Cc2onc3c2C(=O)CC(C)(C)C3)cc1OCC	2.8%	-4.3%	21.5%[46 µM]	-33.4%	8.91µM*	.
CC(C)N=c1scc(-c2cccs2)n1/N=C/c1ccc(O)c(O)c1O	-1.5%	?	?	-18.7%[10 µM]	?	?
O=C(C1CCC(CNc2c(N3CCCCC3)c(=O)c2=O)CC1)N1CCN(C2CCCCC2)CC1 (stereo not given)	.	5.7%[9.22 µM]	.	15.3%[10 µM]	-2.6%	.
COc1ccc2nc3c(cc2c1)Cc1ccccc1-3	12.6µM*	.	.	-119.1%	?	?
Oc1ccccc1C(Sc1nc2ccccc2s1)Sc1nc2ccccc2s1	-3.9%[7.66 µM]	.	.	-5.0%[10 µM]	0.708µM*	3.98µM*
Cc1cc2c(C)cc(=O)[nH]c2cc1NC(=O)CCl	.	-6.9%[9.22 µM]	.	0.9%[10 µM]	?	.
CCOCc1cnc(C)nc1NCC(=O)c1c(C)n(C)c2ccc(OC)cc12	-1.5%	-13.7%	13.1%	-7.9%[10 µM]	31.6µM*	-6.8%
Cn1cccc1C(=O)OCC(=O)c1cc2ccccc2o1	-5.6%	2.7%	-1.5%	1.0%[10 µM]	?	28.2µM*
COc1ccccc1/C=N/NC(=O)CC(=O)NC1CCCCC1	.	6.2%	.	-28.5%	7.1%	.
CN1Cc2cc(C(=O)c3cc(Cl)cc(CSc4ncccn4)c3O)cnc2NC1=O	-2.2%	?	?	-100.4%	28.2µM*	14.1µM*
CN1CCN(C(=O)c2cc(-c3cccc(Cl)c3)on2)CC1	.	-30.2%	3.0%	7.0%	4.47µM*	.
CCOC(=O)N1CCC2(CC1)C(C#N)=C(N)Oc1c2c(C)nn1-c1cccc(Cl)c1	2.7%	?	-16.9%	-12.1%[0.074 µM]	12.6µM*	-11.0%
O=C(Nc1ccc(Nc2ccccc2)cc1)C(Cl)(Cl)Cl	-3.3%	?	?	.	?	31.6µM*
COc1ccc(NC(=S)NCC2CCCO2)c(C)c1 (stereo not given)	-2.5%	-1.4%	3.3%	.	-7.1%	-27.8%
